# NOD2 RIPK2 PPI – NOD2-RIPK2 binding disruptors in cells, primary screen, fluorescence, CHO cells, BLA complementation | Receptor-interacting serine/threonine-protein kinase 2 (Homo sapiens), O43353 | CCF4 ratio | inhibition, % at 4.98 µM | 360,000 tested, 0.38% active; in the data active means inhibition above about 21%;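 further: 0% = vehicle only and 100% = reference blocker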
# Beta2AR agonist – beta2AR agonists driving receptor internalization, primary screen, cell-based, FAP fluorogen, flow cytometry | Beta-2 adrenergic receptor (Homo sapiens), P07550 | Am2.2-beta2AR cells | response, % (test concentration not listed) | 340,000 tested, 0.43% active;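 active means response above a set limit, near 3 SD of response in nonfluorescent compounds, cut at about 42% in these data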
# TLR9-MyD88 block – inhibitors of TLR9-MyD88 association in cells, primary screen, cell-based, CHO, BLA complementation, fluorescence. Toll-like receptor 9 (Homo sapiens) + Myeloid differentiation primary response protein …. CCF4 FRET ratio. inhibition, % at 4.98 µM. 340,000 tested, 0.21% active. AID 504734, 2011;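 active means inhibition above the mean over all tested compounds plus 3 SD, cut at about 21% in these data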;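 further: 0% = DMSO only wells and 100% = clavulanate BLA inhibitor control wells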
# Target sequence (Q99836 whole entry, looked up): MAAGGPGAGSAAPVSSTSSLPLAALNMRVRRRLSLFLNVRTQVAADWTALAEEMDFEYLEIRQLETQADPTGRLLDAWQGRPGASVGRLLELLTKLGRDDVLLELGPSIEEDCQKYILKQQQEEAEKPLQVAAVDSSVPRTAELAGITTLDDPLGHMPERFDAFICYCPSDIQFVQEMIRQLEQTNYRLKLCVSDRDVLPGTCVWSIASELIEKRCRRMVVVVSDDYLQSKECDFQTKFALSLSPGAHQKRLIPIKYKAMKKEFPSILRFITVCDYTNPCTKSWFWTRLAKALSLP
# Target sequence (Q9NR96 whole entry, looked up): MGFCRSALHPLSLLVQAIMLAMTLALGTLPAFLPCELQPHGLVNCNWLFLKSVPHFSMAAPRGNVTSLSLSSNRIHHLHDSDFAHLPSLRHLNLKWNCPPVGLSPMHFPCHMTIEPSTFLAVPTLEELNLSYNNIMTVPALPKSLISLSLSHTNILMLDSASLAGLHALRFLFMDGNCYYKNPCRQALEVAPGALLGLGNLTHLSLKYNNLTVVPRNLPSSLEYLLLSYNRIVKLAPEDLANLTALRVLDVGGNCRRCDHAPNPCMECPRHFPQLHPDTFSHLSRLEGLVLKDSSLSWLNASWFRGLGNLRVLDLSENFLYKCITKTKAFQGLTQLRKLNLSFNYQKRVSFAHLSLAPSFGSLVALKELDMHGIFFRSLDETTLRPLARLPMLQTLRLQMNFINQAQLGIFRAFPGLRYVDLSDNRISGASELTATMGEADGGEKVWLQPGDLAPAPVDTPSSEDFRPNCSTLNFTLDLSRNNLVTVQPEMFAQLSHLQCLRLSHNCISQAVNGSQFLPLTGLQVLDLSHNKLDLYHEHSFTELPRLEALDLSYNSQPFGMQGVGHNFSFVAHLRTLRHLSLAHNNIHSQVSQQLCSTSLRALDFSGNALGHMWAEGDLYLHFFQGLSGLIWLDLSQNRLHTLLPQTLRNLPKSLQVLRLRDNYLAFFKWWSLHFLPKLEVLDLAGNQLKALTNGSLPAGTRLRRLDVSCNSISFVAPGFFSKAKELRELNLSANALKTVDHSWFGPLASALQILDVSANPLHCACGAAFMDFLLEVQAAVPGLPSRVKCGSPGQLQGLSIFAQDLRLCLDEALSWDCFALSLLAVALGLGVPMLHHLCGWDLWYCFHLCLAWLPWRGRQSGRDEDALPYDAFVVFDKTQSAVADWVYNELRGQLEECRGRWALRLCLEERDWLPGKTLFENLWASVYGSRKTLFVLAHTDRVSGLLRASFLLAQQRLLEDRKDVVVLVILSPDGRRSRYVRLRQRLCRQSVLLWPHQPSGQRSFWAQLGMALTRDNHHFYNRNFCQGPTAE
# TLR4-MyD88 BLA – inhibitors of TLR4-MyD88 association in cells, primary screen, cell-based, HeLa CL3-4, BLA complementation, FRET ratio; Toll-like receptor 4 (Homo sapiens) + Myeloid differentiation primary response protein …; HeLa CL3-4 TLR4/MyD88 BLA complementation; inhibition, % at 8.4 µM; 200,000 tested, 0.18% active; AID 861, 2007; in the data active means inhibition above about 25%;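 further: 0% = vehicle and 100% = reference inhibitor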
# Exocytosis inh – LAMP-1 surface exposure blockers, TALL-104 cells – cell-based, flow cytometry, MLPCN library, primary screen; TALL-104 LAMP-1 surface exposure; cells stimulated with thapsigargin and PMA; inhibition, % at 10 µM; 360,000 tested, 0.66% active; AID 651702, 2012;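 active means inhibition above about 55%, limit read from the data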
# ABHD5-PLIN5 inh – ABHD5-PLIN5 interaction inhibitors, primary screen, cell lysate, split luciferase complementation, luminescence. 360,000 tested, 0.78% active. Perilipin-5 (Homo sapiens) + 1-acylglycerol-3-phosphate O-acyltransferase ABHD5 (Homo …. inhibition, % at 4 µM. Split G. princeps luciferase complementation, 4 h. AID 602281, 2012;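 active means inhibition above the mean inhibition across every tested compound plus 3 SD, cut at about 22% in these data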;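 further: 0% = DMSO only wells and the 100% control is not disclosed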
# TLR4-MyD88 conf – TLR4-MyD88 association inhibitors, retest, confirmation, cell-based, HeLa CL3-4, BLA complementation, FRET ratio; shares compounds with TLR4-MyD88 BLA; CCF4 FRET ratio; inhibition, % at 8.4 µM; 350 tested, 50% active; AID 941, 2007;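 active means mean inhibition across three repeat runs above about 25% carried over from the earlier screen, limit read from the data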;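 further: plate controls were DMSO only for no effect and clavulanic acid blocking BLA at full dose for full effect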
# BLA inh HeLa – beta-lactamase inhibition flagged in TLR4-MyD88 counter-screen; HeLa BLA reporter, CCF4 FRET ratio; AID 1237; 350 tested, 63% active; shares compounds with TLR4-MyD88 BLA; inhibition, % at 8.4 µM;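 active means mean inhibition over three repeats above about 26% taken from the earlier screen, limit read from the data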;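 further: HeLa cells stably expressing beta-lactamase reporter as counterscreen for TLR4-MyD88 inhibitors; 0% = DMSO and 100% = clavulanic acid full inhibition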
# B2AR ag CP1 – beta2AR agonists via receptor internalization, confirmation, cell-based, FAP fluorogen, flow cytometry, single point, cherry pick 1. percent response (surface receptor), % at 10 µM. AID 540358, 2011. Am2.2-beta2AR cells, FAP surface receptor; active compounds read low. shares compounds with Beta2AR agonist. 1,100 tested, 25% active;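 active means surface receptor percent response at or below 58%, roughly 3 SD from nonfluorescent compounds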
# B2AR FAP counter – flagged in Am2.2 fluorescence counterscreen for beta-2AR agonists; shares compounds with Beta2AR agonist; Am2.2 cells, FAP fluorogen flow cytometry; active compounds read low; calls only at 10 µM; 1,100 tested, under 10 active;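 active means percent response below a set limit in fluorescence channel 1 and below 50% in channel 8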
# TLR9-MyD88 conf – TLR9-MyD88 association inhibitors, retest, confirmation, cell-based, CHO, BLA complementation, fluorescence, triplicate | AID 540250, 2011 | inhibition, % at 4.98 µM | 680 tested, 51% active | shares compounds with TLR9-MyD88 block | CCF4 FRET ratio;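 active means mean inhibition across three repeats above about 21% taken from the earlier screen, limit read from the data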;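 further: blue over green emission ratio reports constitutive TLR9 MyD88 association via BLA complementation; 0% = DMSO vehicle wells and 100% = clavulanate BLA inhibitor wells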
# BLA counter-1 – beta-lactamase reporter inhibitors in CHO cells, artefact control for TLR9-MyD88 binding inhibitor project, cell-based, fluorescence | shares compounds with TLR9-MyD88 block | CHO-BLA cells, CCF4 FRET ratio, BLA reporter | inhibition, % at 4.98 µM | 680 tested, 7% active;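 active means mean inhibition above a 50% cutoff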;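 further: counterscreen of TLR9-MyD88 hits on CMV-driven BLA in CHO-K1 cells; 0% = DMSO alone and 100% = clavulanate blocking BLA; higher means less blue over green ratio so more BLA blockade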
# TLR9 CHO cytotox – CHO cell viability loss – luminescence, single concentration, cytotoxicity control for TLR9-MyD88 binding inhibitor project; shares compounds with TLR9-MyD88 block; TLR9-MyD88 CHO cells cytotoxicity; inhibition, % at 4.98 µM; 680 tested, 39% active; in the data active means inhibition above about 11%
# ABHD5-PLIN5 conf – ABHD5-PLIN5 interaction inhibitors, confirmation, biochemical, luminescence; inhibition, % at 4 µM; shares compounds with ABHD5-PLIN5 inh; 2,200 tested, 67% active; in the data active means inhibition above about 23%;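 further: 0% = DMSO vehicle wells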
# HNF4 split-luc – HNF4 dimerization inhibitors, counter-screen for ABHD5-PLIN5 interaction inhibitor project, biochemical, split-luciferase complementation, luminescence; shares compounds with ABHD5-PLIN5 inh; inhibition, % at 4 µM; 2,200 tested, 77% active; AID 651674, 2012;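 active means mean inhibition across replicate wells exceeding the computed hit threshold, cut at about 13% in these data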;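 further: light from luciferase halves that rejoin when HNF4 fusion proteins dimerize; 0% = DMSO only wells and the 100% control is not given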
# NOD2-RIPK2 conf – NOD2-RIPK2 binding disruptors, retest, confirmation, fluorescence, CHO cells, BLA complementation, triplicate; CCF4 FRET; inhibition, % at 4.98 µM; 1,200 tested, 70% active; shares compounds with NOD2 RIPK2 PPI;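 active means mean inhibition across replicates above a set limit taken from the earlier primary screen, cut at about 21% in these data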;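 further: 0% = DMSO-only wells and the high end = clavulanate BLA-blocked wells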
# BLA counter-2 – hits BLA reporter in NOD2-RIPK2 inhibitor counterscreen | 1,200 tested, 57% active | CHO BLA reporter, CCF4 FRET ratio | shares compounds with NOD2 RIPK2 PPI | inhibition, % at 4.98 µM;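 active means mean inhibition above the low-control mean inhibition plus three low-control SD, cut at about 11% in these data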;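 further: 0% = DMSO only wells and 100% = clavulanate high control wells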
# Exocytosis CP01 – inhibitors of lytic granule exocytosis, confirmation, TALL-104 cells, flow cytometry, Cherry Pick01. shares compounds with Exocytosis inh. LAMP-1 externalization; stimulated with PMA plus thapsigargin. inhibition, % at 10 µM. 1,500 tested, 11% active; in the data active means inhibition above about 60%;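 further: 0% = stimulated vehicle wells and 100% = unstimulated wells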
# The depositor's hits bear a star; i = inactive; · = not tested or not shown. In the library only some 2% were active in any assay of this set; here they are far more common.
SMILES,NOD2 RIPK2 PPI,Beta2AR agonist,TLR9-MyD88 block,TLR4-MyD88 BLA,Exocytosis inh,ABHD5-PLIN5 inh,B2AR ag CP1,B2AR FAP counter,others
O=C(C[n+]1cccc(NC(=O)c2ccccc2)c1)c1ccc(NC(=O)c2ccccc2)cc1,-8.5,72.2*,-11.4,0.6,-3.2,23.8*,47.1*,i,ABHD5-PLIN5 conf=14.2;HNF4 split-luc=-2.5
CCOC(=O)c1ccc(N=c2sc(C(=O)OC)cc(=O)n2-c2ccc(C(=O)OCC)cc2)cc1,-0.3,48.1*,-3.6,2.2,1.4,33.6*,49.7*,i,ABHD5-PLIN5 conf=91.6*;HNF4 split-luc=87.7*
CC(C)Oc1cccc(C(=O)Nc2ccc(NC(=O)c3ccco3)cc2)c1,-9.0,-9.8,-9.2,5.6,1.4,-0.2,147.8,i,
CN(C)CCCN(C(=O)c1ccc([N+](=O)[O-])s1)c1nc2cc3c(cc2s1)OCCO3,-11.0,42.2*,-0.5,·,5.6,-1.8,83.9,i,
O=Cc1s/c(=N\S(=O)(=O)c2ccccc2)n(CCCCl)c1Cl,85.3*,103.6*,37.0*,30.1*,-1.8,36.9*,·,·,TLR4-MyD88 conf=28.4*;BLA inh HeLa=1.7;TLR9-MyD88 conf=42.1*;BLA counter-1=7.6;TLR9 CHO cytotox=96.2*;ABHD5-PLIN5 conf=68.9*;HNF4 split-luc=106.9*;NOD2-RIPK2 conf=96.2*;BLA counter-2=36.2*
CCOC(=O)C1=C(C)N(C)C(C)=C(C(=O)OCC)C1c1ccncc1,9.0,-1.5,-7.3,4.6,-0.7,-0.7,·,·,
Cc1nc2ncccn2c1-c1csc(Nc2ccccc2)n1,7.3,16.8,1.5,10.0,0.2,-12.4,·,·,
CC(C)NC(=O)C1(C)CN(S(C)(=O)=O)CC(=O)N1Cc1cccs1 (configuration not stated),-9.9,·,·,·,5.9,-11.8,·,·,
CC1=C/C(=N\NC(=S)NCc2ccccc2)CC1,-4.0,-1.7,-3.7,-2.4,-2.0,-1.9,102.2,i,
CCNC(=O)/C(C#N)=C/c1c(N(Cc2ccccc2)Cc2ccccc2)nc2ccccn2c1=O,-12.9,23.0,-2.8,1.1,-2.4,8.3,·,·,
Cc1cc(S(=O)(=O)N2CCOCC2)ccc1OCC(=O)Nc1ccccc1F,5.0,11.6,7.7,·,-6.0,-5.2,95.3,i,
COc1ccc(C2/C=C\CN(C(=O)Nc3ccccc3)CC(=O)N2Cc2ccc(F)cc2)cc1 (configuration not stated),6.5,1.0,6.7,·,-10.2,-3.1,·,·,
O=C(COc1ccc(S(=O)(=O)N2CCCCC2)cc1)Nc1ccccc1F,-16.0,-2.2,-2.3,·,3.4,-5.2,103.5,i,
COc1cc2c3nnc(-c4ccc(F)cc4)c-3cn(Cc3cccc(C)c3)c2cc1OC,55.0*,-1.3,41.5*,44.2*,17.7,2.9,·,·,TLR4-MyD88 conf=14.2;BLA inh HeLa=59.9*;TLR9-MyD88 conf=26.1*;BLA counter-1=43.7;TLR9 CHO cytotox=-1.6;NOD2-RIPK2 conf=73.1*;BLA counter-2=75.3*
NS(=O)(=O)c1ccc(CNc2nc(-c3cccnc3)nc3ccccc23)cc1,2.0,11.8,3.8,·,-2.7,0.8,141.0,i,
Clc1ccccc1C(c1ccccc1)(c1ccccc1)n1ccnc1,0.0,51.5*,-1.1,-4.6,9.4,1.9,29.9*,i,
Clc1ncnc2c1oc1ccccc12,-10.7,0.0,-8.6,33.1*,72.4*,-1.3,·,·,TLR4-MyD88 conf=37.1*;BLA inh HeLa=15.3;Exocytosis CP01=-3.8
Cc1ccc(NC(=O)c2cccc(-n3cnnn3)c2)cc1Cl,-13.9,3.7,-10.7,·,1.9,-2.8,·,·,
Cc1nc(SCc2nc3c([N+](=O)[O-])cccc3[nH]2)c2oc3ccccc3c2n1,-8.4,52.0*,2.1,·,6.4,1.1,124.3,i,
CCN1CCN(c2ccc(NC(=O)c3ccc([N+](=O)[O-])o3)cc2Cl)CC1,31.0*,62.7*,12.5,29.9*,2.6,-0.1,13.5*,i,TLR4-MyD88 conf=19.6;BLA inh HeLa=4.9;NOD2-RIPK2 conf=25.5*;BLA counter-2=15.9*
OC(c1cc(C(F)(F)F)nc2c(C(F)(F)F)cccc12)C1CCCCN1 (configuration not stated),13.1,35.7,0.5,·,4.5,4.0,98.8,i,

# High-throughput results: PubChem, several laboratories
